Bioassay records: PubChem, several laboratories
CYP2C19 inh: human CYP2C19 inhibition; inhibition, % at 5 µM; hit rate 21% among 96,000; CYP2C19 Supersomes, luciferin-H EGE luminescence, 30 min;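 active means CYP2C19 inhibition above a set limit at 5 µM in the primary screen, cut at about 50% in these data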
Target sequence (P33261 whole entry, looked up): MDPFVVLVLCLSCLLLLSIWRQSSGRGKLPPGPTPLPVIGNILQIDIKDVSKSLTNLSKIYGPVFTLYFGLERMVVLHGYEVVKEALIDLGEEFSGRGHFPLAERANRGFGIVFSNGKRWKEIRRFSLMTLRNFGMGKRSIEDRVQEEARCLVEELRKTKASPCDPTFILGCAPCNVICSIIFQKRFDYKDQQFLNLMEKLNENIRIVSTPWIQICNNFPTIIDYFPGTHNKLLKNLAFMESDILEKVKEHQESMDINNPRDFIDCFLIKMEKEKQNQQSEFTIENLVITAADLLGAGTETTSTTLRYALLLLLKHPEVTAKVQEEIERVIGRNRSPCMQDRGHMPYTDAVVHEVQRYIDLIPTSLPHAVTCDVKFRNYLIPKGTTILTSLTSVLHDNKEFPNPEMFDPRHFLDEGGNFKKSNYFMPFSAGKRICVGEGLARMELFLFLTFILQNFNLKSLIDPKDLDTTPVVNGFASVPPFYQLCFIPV
CYP2C19 activ: increases human CYP2C19 enzyme activity; P33261; activation factor at 5 µM; AID 1025; 96,000 tested, under 10 active; recombinant CYP2C19, luciferin-H EGE luminescence; active compounds read high; 0 = fully inhibited enzyme, 1 = untreated enzyme;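 active means activation factor of at least 2 at 5 µM in the primary screen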
CYP2C9 activ: CYP2C9 (human) activation; recombinant CYP2C9, luciferin-H conversion, luminescence; active compounds read high; factor 1 = untreated enzyme, 0 = blocked; AID 1024; hit rate 1.4% among 96,000; P11712; activation factor at 5 µM;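 active means activation factor of 2 or more for CYP2C9 at a 5 µM dose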
CYP2C9 inhib: inhibitors of human CYP2C9; inhibition, % at 5 µM; CYP2C9 Supersomes, luciferin-H conversion, luminescence; hit rate 20% among 96,000; AID 777;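 active means blocking of liver enzyme CYP2C9 beyond about 50% at 5 µM, limit read from the data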
Measles CPE: protection of cells from measles virus; hit rate 1.5% among 140,000; protection (pct of control), % at 4 µM; AID 841; Measles virus-infected cells, CPE protection, absorbance; in the data active means protection mostly above about 24%, no sharp cut-off; inactive means mostly below about 26%
A number is an active result; 0 = inactive; - = no result given. Compounds with a hit are over-represented: about 22% of the library has one in this group of screens.

SMILES	CYP2C19 inh	CYP2C19 activ	CYP2C9 activ	CYP2C9 inhib	Measles CPE
Cc1ccc(C(=O)NCCc2csc(-c3cccnc3)n2)cc1	0	0	0	63	0
COc1ccc(NC(=O)C2CC(c3ccc(OC)c(OC)c3)=NO2)cc1OC (centres undefined)	0	0	0	0	0
COc1cccc(C(=O)CN2CCN(S(=O)(=O)c3cccc([N+](=O)[O-])c3)CC2)c1	-	-	-	-	0
CCn1c(=O)c2cc(C(=O)Nc3cc(C)on3)sc2c2ccccc21	0	0	2.1	0	0
CC1=NN(C(=O)c2cc(C)nn2C)C(O)(C(F)(F)F)C1 (centres undefined)	-	-	-	-	0
COc1ccc(CCC(=O)Nc2nc3c(s2)CN(C)CC3)cc1OC	0	0	0	0	0
COc1cc(NC(C)CCCN)c2ncccc2c1Oc1ccccc1 (centres undefined)	-	-	-	-	0
COc1ccc(C2C(C#N)=C(SCC(=O)Nc3ccc(C)cc3)NC3=C2C(=O)CC(C)(C)C3)cc1 (centres undefined)	0	0	0	0	0
COCCn1c(=NC(=O)CSC(C)=O)sc2cc(OC)ccc21	0	0	0	0	0
O=C(O)C1CC=CCC1C(=O)Nc1ccc(Oc2ccc(Cl)cc2)cc1 (centres undefined)	-	-	-	-	0
Cc1cc(-n2nnc3ccccc32)nc2ccccc12	0	0	0	0	31.2
O=C(CCCCn1c(=O)c2ccccc2n(CC(=O)Nc2cccc(F)c2)c1=O)NCc1ccco1	0	0	0	75	0
CC(C)Cn1cc(C(=O)N2CCOCC2)c2c3ccccc3n(C)c2c1=O	0	0	0	0	40
COc1cccc(Nc2nc3ccccc3n2C(C)C)c1	-	-	-	-	0
COc1ccc(OCCSc2nc3ccccc3n2CC(=O)O)cc1	0	0	0	0	0
CCN1C(=O)/C(=C/c2cccs2)N(C)C1=S	67.1	0	0	50.7	0
O=S(=O)(c1ccc(OCC(O)CN2CCCC2)cc1)N1CCOCC1 (centres undefined)	0	0	0	0	0
CC1(C)CC(=O)C2=C(C1)N(c1ccccc1C#N)C(N)=C(C#N)C2c1cccs1 (centres undefined)	0	0	0	71	0
COc1ccc2[nH]c(=O)c(CN(C(=O)c3ccccn3)C3CCCCC3)cc2c1	0	0	0	63.3	0
Cc1nc(NC(=O)CSc2ccccc2N)sc1C	0	0	0	76	0
C=CCNC(=O)CSc1nnc(-c2ccccc2Br)n1-c1cccc(C(F)(F)F)c1	-	-	-	-	0
O=c1oc(-c2ccc(Br)o2)nc2ccccc12	76.7	0	0	0	0
CCN(CC)S(=O)(=O)c1ccc(N2CCCCC2)c(C(=O)Nc2ccccc2N2CCOCC2)c1	59	0	0	0	0
C=CCN(CC=C)C(=S)NCCc1ccc(OC)c(OC)c1	-	-	-	-	0
O=C(CSc1nnc(-c2ccco2)n1CC1CCCO1)N1CCCCC1 (centres undefined)	52.1	0	0	0	0
SMILES	CYP2C19 inh	CYP2C19 activ	CYP2C9 activ	CYP2C9 inhib	Measles CPE
Cn1c(CCNC(=O)c2ccc(Cl)cc2)n[nH]c1=S	0	0	0	0	0
COCCN1CCn2c(nc3cc(NC(=O)c4cccs4)ccc32)C1	0	0	0	0	0
Cc1ccccc1-c1nnc2s/c(=C\c3ccc(N(C)C)cc3)c(=O)n12	0	0	0	0	-
CCCCC(=O)c1c(O)c2ccccc2oc1=O	0	0	0	0	0
Cc1cc(O)ccc1C1(c2ccc(O)cc2C)OC(=O)c2ccccc21	-	-	-	-	0
O=C(CSC1=NCCS1)N1CCCCCC1	57	0	0	0	0
Cn1c(C(=O)N2CCN(C3CCCCC3)CC2)cc2c(=O)n(C)c3ccccc3c21	0	0	0	0	0
CC(C)(C)C(=O)Cn1ncc(NC2CC2)c(Br)c1=O	62	0	0	0	0
Cc1ccc2[nH]c(=O)c(CN(Cc3cccs3)Cc3nnnn3Cc3ccccc3)cc2c1	92.7	0	0	59.5	0
CCCC(=O)C1=C(O)C(C(=O)OC)C(C)(C)CC1=Nc1ccncc1 (centres undefined)	90	0	0	61	0
O=C(CC1NC(=O)NC1=O)Nc1ccccc1 (centres undefined)	0	0	0	68	0
CCCCOc1[nH]c2nc(-c3ccco3)n(Cc3ccco3)c(=N)c2c1C#N	61	0	0	81	0
COc1cc(/C=N/NC(=O)CSc2cc(C)c(Br)cc2C)ccc1O	0	0	0	76.1	0
CN1C(=O)C(O)(CC(=O)c2ccncc2)c2ccccc21 (centres undefined)	0	0	0	0	0
CCCCc1ccc(S(=O)(=O)NCCc2ccncc2)cc1	100	0	0	68	0
COc1ccc(C2Oc3ccccc3N2C(C)=O)cc1 (centres undefined)	64	0	0	69	0
COc1cc(OC)cc(C(=O)NC(=S)NCCc2ccccc2)c1	0	0	0	51.0	0
CCOC(=O)c1c(N)c(C#N)c2n1CCCC2	0	0	0	0	0
CCc1ccc(NC(=O)CSc2nnc(CC)c(CC)n2)cc1	64	0	0	0	0
C=CCN1C(=O)C2(C(C#N)=C(N)Oc3n[nH]c(CCC)c32)c2ccccc21 (centres undefined)	0	0	0	0	0
CCOc1ccccc1COC(=O)c1cccc(-n2cnnn2)c1	0	0	0	0	0
O=C(CN1CCN(Cc2cccc(Cl)c2)C1=O)NCc1ccccn1	0	0	0	0	34.2
Cc1cc(=O)[nH]c(SCCCOc2ccc(F)cc2)n1	0	0	0	0	0
O=C(COC(=O)CCc1ccc(S(=O)(=O)N2CCCCC2)cc1)Nc1ccc2c(c1)OCO2	0	0	0	76.4	0
O=C(Nc1ccncc1)c1ccc(F)cc1	88	0	0	61	0
SMILES	CYP2C19 inh	CYP2C19 activ	CYP2C9 activ	CYP2C9 inhib	Measles CPE
COc1ccc(Cl)cc1C(=O)Nc1ccc(NC(=O)c2ccco2)cc1	0	0	0	0	0
CCSc1nnc(NC(=O)[C@@H](NC(=O)c2ccc(C(C)(C)C)cc2)C(C)C)s1	-	-	-	-	0
C=CCOc1ccc(C2C(C#N)=C(N)N(Nc3ccccc3)C3=C2C(=O)CCC3)cc1OC (centres undefined)	0	0	0	70	0
Cc1sc(NC(=O)CSc2nc(N)n(CC(=O)c3ccccc3)n2)c(C#N)c1C	93	0	0	98	0
CC(C)(C)NCC1(CO)SC(N)=NC1=O (centres undefined)	0	0	0	0	0
Cc1ccc(/C=N/NC(=O)c2cc(C3CC3)nc3ccccc23)o1	-	-	-	-	0
CC(C)Oc1ccc(NC(=O)c2ccncc2)cc1	87	0	0	90	0
CCNC(=O)c1ccccc1NC(=O)c1cccc(S(=O)(=O)N2CCC(C)CC2)c1	59	0	0	68	0
CCSC(=Nc1ccccc1)C1=C(O)COC1=O	0	0	0	0	0
Cc1ccc(S(=O)(=O)N(C)/N=C/C=C/c2ccccc2)cc1	-	-	-	-	0
